Screening data (PubChem)
KKLEB tox: counter-screen for CF NF-kB inhibitors: cytotoxicity | KKLEB CF airway cells viability, ATPlite luminescence, overnight; active compounds read low; cells stimulated with P. aeruginosa culture filtrate | activity change (cytotoxicity), % at 5 µM | actives 0.36% (n = 360,000) | AID 602141;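 active = corrected activity change at or below -50% at 5 µM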
TRPM1 prom inh: MITF TRPM1 promoter inhibition in SK-MEL-5 cells. SK-MEL-5 TRPM1 promoter luciferase, 24 h. inhibition, % at 12.5 µM. actives 0.83% (n = 330,000). AID 488899;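 active = mean inhibition across replicates of 60% or more, whatever share of single replicates reaches that level; inconclusive = some that reach 60%, reason not given; inactive = mean inhibition across replicates below 60%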
HIF-2a inh: inhibitors of HIF-2a | 786-0 RCC cells HIF-2a reporter, luciferase luminescence, overnight | inhibition, % at 18.8 µM | actives 0.72% (n = 360,000) | AID 624352;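 active = inhibition of the luminescence signal of 40% or more relative to plate controls, in a single-dose primary screen at 18.75 µM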
CF NFkB inh: cystic fibrosis NF-kB activation inhibition; KKLEB NF-kB-GFP reporter, PAF-induced, GFP fluorescence overnight; inhibition, % at 5 µM; actives 0.86% (n = 360,000);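 active = at least 50% inhibition at 5 µM, scaled per plate between neutral and stimulator controls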;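 also: PAF is a Pseudomonas aeruginosa culture filtrate used as stimulus; plate controls were PAF-stimulated DMSO wells for no effect and unstimulated DMSO wells for full effect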
Shn3 3UTR inh: reduces Shn3 3'UTR luciferase signal in osteoblasts; inhibition, % at 12.5 µM; actives 0.52% (n = 360,000); AID 588674; Clone20 osteoblast Shn3 3'UTR firefly luciferase, 24 h;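 active = mean inhibition of at least 75% with every replicate also reaching 75%; inconclusive = mean inhibition at least 75% but some replicate below; inactive = mean inhibition below 75%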;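 also: 0% = median of neutral control wells and 100% = pilot-screen positive control compound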
Peg3 prom inh: Peg3 promoter activity inhibition; actives 1.7% (n = 360,000); HeLa PEG-Prom luciferase reporter, luminescence, overnight; AID 588405; inhibition, % at 20 µM;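 active = inhibition of at least 50% at 20 µM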
* marks the source's active call; other numbers are inactive results. Rows were chosen to be rich in hits. Some 2.8% of all compounds tested hit in one or more screens of this group.

O=C(Nc1ccc(N2CCN(C(=O)c3ccc(Cl)cc3)CC2)cc1)c1ccc2c(c1)OCCO2 was read as KKLEB tox 14.1, TRPM1 prom inh 73.3*, HIF-2a inh -12.7, CF NFkB inh -7.3, Shn3 3UTR inh 89.0* and Peg3 prom inh 22.8.
`CO[C@H]1/C=C/O[C@@]2(C)Oc3c(C)c(O)c4c(O)c(c(C=NN5CCN(C)CC5)c(O)c4c3C2=O)NC(=O)/C(C)=C\C=C\[C@H](C)[C@H](O)[C@@H](C)[C@@H](O)[C@@H](C)[C@H](OC(C)=O)[C@@H]1C` gave KKLEB tox -6.9, TRPM1 prom inh 0.5, HIF-2a inh 25.4, CF NFkB inh 54.6*, Shn3 3UTR inh 18.0 and Peg3 prom inh -11.0.
Screening CC(=O)NCCNC(=O)c1ccc(Cn2c(=O)[nH]c3ccsc3c2=O)cc1 returned KKLEB tox 2.1, TRPM1 prom inh -12.7, HIF-2a inh -4.1, CF NFkB inh -3.5, Shn3 3UTR inh 28.3 and Peg3 prom inh 1.9.
Screening CCOC(=O)c1c(NC(=O)COc2ccccc2)sc2c1CC(C)(C)NC2(C)C returned KKLEB tox -39.6, TRPM1 prom inh 7.3, HIF-2a inh 19.6, CF NFkB inh 43.8, Shn3 3UTR inh 12.4 and Peg3 prom inh 74.7*.
Screening O=C(N/N=C/c1ccccc1)C(=O)N/N=C/c1ccccc1 returned KKLEB tox 3.3, TRPM1 prom inh -7.0, HIF-2a inh 1.6, CF NFkB inh 5.3, Shn3 3UTR inh -2.7 and Peg3 prom inh 3.8.
`Cc1cccc2sc(N(CCCN(C)C)C(=O)CCc3ccccc3)nc12` gave KKLEB tox -15.1, TRPM1 prom inh 30.6, HIF-2a inh 10.3, CF NFkB inh 21.9, Shn3 3UTR inh -6.9 and Peg3 prom inh 104.0*.
`OCCN(CCO)CC(O)COc1ccc(C23CC4CC(CC(C4)C2)C3)cc1` (stereo not drawn) gave KKLEB tox -10.1, TRPM1 prom inh 51.0, HIF-2a inh 88.9*, CF NFkB inh 19.6, Shn3 3UTR inh 31.2 and Peg3 prom inh 24.0.
`OC[C@@H]1CN(Cc2ccc(Cl)cc2)C[C@H](n2cnc3c(N4CCCC4)ncnc32)O1` gave KKLEB tox 10.3, HIF-2a inh -0.1, CF NFkB inh -16.8, Shn3 3UTR inh -12.3 and Peg3 prom inh 11.4.
For C1CCCCCC(NCCN2CCNCC2)CCCCC1 the results were KKLEB tox -10.6, TRPM1 prom inh 46.5, HIF-2a inh -1.5, CF NFkB inh 14.8, Shn3 3UTR inh 11.7 and Peg3 prom inh 100.9*.
Screening CCCCC[C@H]1CCCCC[C@H](O)C[C@@H](O)[C@H](O)/C=C/C(=O)O1 returned HIF-2a inh 1.0.
Screening O=C(Nc1ccc(N2CCN(C(=O)c3ccccc3)CC2)cc1)c1cc2ccccc2o1 returned KKLEB tox 10.3, TRPM1 prom inh 68.8*, HIF-2a inh -5.7, CF NFkB inh -2.0, Shn3 3UTR inh 77.8 and Peg3 prom inh 71.6*.
`COc1ccc(S(=O)(=O)N2CCC(C(=O)NCCC(=O)NCc3cccnc3)CC2)cc1` gave KKLEB tox -5.1, HIF-2a inh 6.1, CF NFkB inh 6.0, Shn3 3UTR inh -5.4 and Peg3 prom inh 2.6.
Screening COCCNC(=O)C1(C)CCCN(C(=O)COc2ccccc2)C1 (stereo not drawn) returned KKLEB tox -0.6, HIF-2a inh 8.6, CF NFkB inh 8.4, Shn3 3UTR inh 0.9 and Peg3 prom inh -5.3.
For CCOC(=O)C1(C)CCN1C(=O)c1cc(OC)ccc1Br (stereo not drawn) the results were KKLEB tox 13.1, HIF-2a inh 18.5, CF NFkB inh -33.9, Shn3 3UTR inh -7.2 and Peg3 prom inh -9.4.
Screening COCCn1c(SCC(=O)Nc2sccc2C(N)=O)nc2cc(Cl)ccc2c1=O returned KKLEB tox 1.9, TRPM1 prom inh 5.8, HIF-2a inh 13.8, CF NFkB inh -7.9, Shn3 3UTR inh 66.0 and Peg3 prom inh 52.0*.
For O=[N+]([O-])c1ccccc1/C=C/C=N/Nc1nc(N2CCCCC2)nc(N2CCCCC2)n1 the results were KKLEB tox 9.0, TRPM1 prom inh 19.8, HIF-2a inh 1.2, CF NFkB inh -6.0, Shn3 3UTR inh 9.8 and Peg3 prom inh 18.0.
CCn1c(-c2ccccc2)c(C(=O)CCl)c2ccccc21 was read as KKLEB tox -101.9*, TRPM1 prom inh 73.3*, HIF-2a inh 33.6, CF NFkB inh 105.5*, Shn3 3UTR inh 14.7 and Peg3 prom inh 46.1.
Screening COc1ccc(CC(N)c2csc(NC(=O)Nc3ccccc3-c3ccccc3)n2)cc1 (stereo not drawn) returned KKLEB tox -15.0, HIF-2a inh 9.0, CF NFkB inh 14.8, Shn3 3UTR inh 44.8 and Peg3 prom inh 92.0*.
`N#Cc1cnn2c1nc(N1CCCCC1)c1ccccc12` gave KKLEB tox -40.3, TRPM1 prom inh 27.8, HIF-2a inh 25.0, CF NFkB inh 43.1, Shn3 3UTR inh -1.1 and Peg3 prom inh 51.4*.
Screening CCCCc1nnc(NC(=O)c2ccc3[nH]c(=O)c(=O)[nH]c3c2)s1 returned KKLEB tox 5.0, TRPM1 prom inh 6.5, HIF-2a inh 10.5, CF NFkB inh 1.1, Shn3 3UTR inh 7.3 and Peg3 prom inh -9.2.
Screening N/C(=N\OC(=O)c1cnn(-c2ccccc2)c1C(F)(F)F)c1ccc(C(F)(F)F)cc1 returned KKLEB tox 16.2, TRPM1 prom inh -58.3, HIF-2a inh -67.8, CF NFkB inh -13.1, Shn3 3UTR inh 19.5 and Peg3 prom inh -42.4.
`Cc1cccc2sc(N(CCCN(C)C)C(=O)c3nc4ccccc4s3)nc12` gave KKLEB tox -12.8, TRPM1 prom inh 72.7*, HIF-2a inh 0.0, CF NFkB inh 37.4, Shn3 3UTR inh 14.5 and Peg3 prom inh 48.0.
CCC1CCCCN1CCCNC(=O)c1cn(CC)c2ccc(S(=O)(=O)N3CCc4ccccc4C3)cc2c1=O (stereo not drawn) was read as KKLEB tox 2.9, TRPM1 prom inh 6.2, HIF-2a inh 17.2, CF NFkB inh 3.6, Shn3 3UTR inh 19.0 and Peg3 prom inh 76.7*.
Screening COc1ccc2c(c1OC)C(=O)N1c3ccccc3SC21 (stereo not drawn) returned KKLEB tox -3.9, TRPM1 prom inh -40.8, HIF-2a inh -243.6, CF NFkB inh -6.3, Shn3 3UTR inh -48.7 and Peg3 prom inh -331.5.
For O=C(Nc1nc2ccccc2n1CCN1CCOCC1)c1cn(-c2ccccc2)nc1-c1ccccc1 the results were KKLEB tox -19.2, TRPM1 prom inh 36.3, HIF-2a inh 12.1, CF NFkB inh 2.6, Shn3 3UTR inh 71.6 and Peg3 prom inh 84.2*.
